Hit rate of the full screen: of about 39,000 compounds, about 1,500 (3.8%) were called active. The full list was thinned out, with actives kept by preference.
Each molecule was assayed on HSkMC (human skeletal muscle cells) (assay: cytotoxicity call (relative viability < 0.9)). Settings: 10 µM.

Structure (SMILES)	cytotoxicity call
COCCOC(=O)N1C(=O)[C@@]2(c3cc(C#Cc4ccc(OC)cc4)ccc31)[C@H](c1ccc(OCCO)cc1)N1[C@H](c3ccccc3)[C@H](c3ccccc3)OC(=O)[C@H]1[C@@H]2C(=O)NC[C@H](O)c1ccccc1	inactive
C[C@@H]1CN([C@@H](C)CO)C(=O)Cc2cc(NS(=O)(=O)c3ccccc3)ccc2O[C@H]1CN(C)Cc1ccc(Cl)c(Cl)c1	active
CCN(CC)CCN(Cc1ccc(-c2ccc(C(F)(F)F)cc2)cc1)C(=O)Cn1c(SCc2ccc(F)cc2)nc(=O)c2c1CCC2	active
COc1nsnc1N1CCOCC1	inactive
C[C@@H]1CN([C@@H](C)CO)C(=O)c2cccc(NC(=O)Nc3ccc4c(c3)OCO4)c2O[C@@H]1CN(C)Cc1ccc(-c2ccccc2)cc1	active
COc1ccc(-n2cc(C(=O)NO)nn2)cc1	active
C[C@@H]1CN([C@H](C)CO)C(=O)c2cc(NC(=O)Nc3ccc(C(F)(F)F)cc3)ccc2O[C@H]1CN(C)C(=O)Nc1ccc(F)cc1	inactive
COc1ccc(NC(=O)Nc2ccc3c(c2)C(=O)N([C@@H](C)CO)C[C@@H](C)[C@@H](CN(C)Cc2ccc(C(F)(F)F)cc2)OCCCC[C@@H](C)O3)cc1	inactive
COc1ccc(S(=O)(=O)Nc2ccc3c(c2)C(=O)N([C@@H](C)CO)C[C@@H](C)[C@@H](CN(C)Cc2ccc(C(F)(F)F)cc2)OCCCC[C@@H](C)O3)cc1	inactive
COc1ccc(C#Cc2ccc([C@@H]3[C@@H](CO)N4CCCCN(S(=O)(=O)c5cn(C)cn5)C[C@@H]34)cc2)cc1	active
C[C@@H]1CCCCO[C@@H](CN(C)C(=O)Nc2ccc(C(F)(F)F)cc2)[C@H](C)CN([C@H](C)CO)C(=O)c2cc(NS(=O)(=O)c3ccc(F)cc3)ccc2O1	inactive
COCc1cn(CC[C@@H]2CC[C@@H](NC(=O)CCN3CCCCC3)[C@@H](CO)O2)nn1	inactive
C[C@H](CO)N1C[C@H](C)[C@@H](CN(C)Cc2ccc(Oc3ccccc3)cc2)Oc2ccc(NS(=O)(=O)c3ccc(Cl)cc3)cc2C1=O	inactive
CN(C)CC#Cc1ccc([C@@H]2[C@@H](CO)N3CCCCN(C(=O)CN(C)C)C[C@@H]23)cc1	inactive
CCCCNc1ccccc1	inactive
C[C@@H]1CCCCO[C@@H](CN(C)C(=O)CCC(F)(F)F)[C@H](C)CN([C@@H](C)CO)C(=O)c2cc(NS(=O)(=O)c3ccccc3)ccc2O1	inactive
CCOC(=O)N(C)C[C@H]1OCc2cn(nn2)CCCC(=O)N([C@@H](C)CO)C[C@@H]1C	inactive
COc1ccc(NC(=O)N(C)C[C@@H]2OCCCC[C@H](C)Oc3ccc(NC(=O)Nc4cccc5ccccc45)cc3C(=O)N([C@H](C)CO)C[C@@H]2C)cc1	inactive
C[C@H](CO)N1C[C@H](C)[C@H](CN(C)S(C)(=O)=O)Oc2ccc(NC(=O)Nc3ccccc3)cc2CC1=O	active
CC(C)NC(=O)N(C)C[C@H]1Oc2ccc(NC(=O)NC3CCCCC3)cc2CC(=O)N([C@@H](C)CO)C[C@H]1C	inactive
Cc1ncc([N+](=O)[O-])n1C	inactive
CCc1nnc(SCC(=O)O)n1N	inactive
O=C(O)c1ccc(O)c(O)c1	inactive

Structure (SMILES)	cytotoxicity call
C[C@@H]1CN([C@@H](C)CO)C(=O)Cc2cc(NC(=O)CCCCCC(=O)Nc3ccccc3N)ccc2O[C@@H]1CN(C)Cc1ccc(-c2ccccc2)cc1	inactive
C[C@H](CO)N1C[C@H](C)[C@@H](CN(C)Cc2ccccc2)OCCCC[C@H](C)Oc2ccc(NC(=O)c3ccncc3)cc2C1=O	inactive
C[C@@H]1CN([C@H](C)CO)C(=O)Cc2cc(NC(=O)CCN3CCOCC3)ccc2O[C@@H]1CN(C)Cc1ccccc1	inactive
Cc1ccc(S(=O)(=O)N(C)C[C@H]2Oc3c(NS(=O)(=O)c4ccccc4)cccc3C(=O)N([C@H](C)CO)C[C@@H]2C)cc1	inactive
O=C(C[C@H]1C[C@@H]2c3cc(NC(=O)c4ccc5c(c4)OCO5)ccc3O[C@@H]2[C@H](CO)O1)NCc1ccc(Oc2ccccc2)cc1	inactive
C[C@H](CO)N1C[C@H](C)[C@H](CN(C)S(=O)(=O)c2ccc(Cl)cc2)Oc2c(NC(=O)c3ccc(-c4nccs4)cc3)cccc2C1=O	inactive
C[C@H]1CN([C@@H](C)CO)S(=O)(=O)c2ccc(C#CC3CC3)cc2O[C@H]1CN(C)Cc1ccc(F)cc1	inactive
CN1C[C@@H](O)COC[C@H]2O[C@H](CC(=O)N3CCN(c4ccccc4)CC3)CC[C@@H]21	inactive
C[C@H]1CN([C@@H](C)CO)C(=O)c2cccc(NC(=O)C3CCOCC3)c2O[C@@H]1CN(C)C(=O)NC1CCCCC1	inactive
CC(C)NC(=O)N(C)C[C@@H]1Oc2ccc(NC(=O)Nc3ccc4c(c3)OCO4)cc2C(=O)N([C@@H](C)CO)C[C@H]1C	inactive
CCOC(=O)c1c(CN2CCN(Cc3ccccc3)CC2)n(-c2ccccc2)c2cc(Br)c(O)cc12	inactive
C[C@@H]1CN([C@H](C)CO)C(=O)Cc2cc(NC(=O)CCCCCC(=O)Nc3ccccc3N)ccc2O[C@@H]1CN(C)Cc1ccc(Cl)c(Cl)c1	inactive
Cc1noc(C)c1S(=O)(=O)N(C)C[C@@H]1OCCCC[C@@H](C)Oc2ccc(NS(C)(=O)=O)cc2C(=O)N([C@@H](C)CO)C[C@@H]1C	inactive
CC(C)C(=O)Nc1cccc(Cl)c1	inactive
NC(=O)CSc1ccccn1	inactive
C[C@H](CO)N1C[C@H](C)[C@H](CN(C)C(=O)Nc2ccc(F)cc2)OCCCC[C@H](C)Oc2ccc(NS(=O)(=O)c3ccc(Cl)cc3)cc2C1=O	inactive
C[C@H](CO)N1C[C@H](C)[C@H](CN(C)Cc2ccc(Cl)c(Cl)c2)OCCCC[C@H](C)Oc2ccc(NC(=O)Nc3ccc(C(F)(F)F)cc3)cc2C1=O	inactive
O=C(Nc1cccc(C(F)(F)F)c1)c1ccc2ccccc2c1	inactive
CC(C)C(=O)Nc1ccc([N+](=O)[O-])c(C(F)(F)F)c1	inactive
COc1cccc2c1C(=O)c1c(O)c3c(c(O)c1C2=O)C[C@@](O)(C(=O)CO)C[C@@H]3O[C@H]1C[C@H](N)[C@@H](O)[C@H](C)O1	inactive
NCc1ccc(S(N)(=O)=O)cc1	inactive
C[C@@H]1CCCCO[C@@H](CN(C)CC2CCCCC2)[C@@H](C)CN([C@H](C)CO)C(=O)c2cc(NC(=O)Nc3cccc4ccccc34)ccc2O1	active
COCC#Cc1ccc([C@H]2[C@H](CO)N3C(=O)CN(C(=O)CN4CCOCC4)C[C@@H]23)cc1	inactive

Structure (SMILES)	cytotoxicity call
C[C@@H]1CCCCO[C@@H](CN(C)Cc2ccc(C(F)(F)F)cc2)[C@@H](C)CN([C@@H](C)CO)C(=O)c2cc(NC(=O)Cc3ccccc3)ccc2O1	inactive
C[C@@H]1CN([C@H](C)CO)C(=O)c2cccc(NS(=O)(=O)c3cn(C)cn3)c2O[C@H]1CN(C)C(=O)Nc1ccc(F)cc1	inactive
COC[C@H]1CN(C)N=C(C2CC2)O1	inactive
CS(=O)(=O)Nc1ccc2c(c1)[C@@H]1C[C@@H](CC(=O)NCc3ccc(-c4ccccc4)cc3)O[C@H](CO)[C@@H]1O2	inactive
CC(=O)Nc1ncc([N+](=O)[O-])s1	inactive
CN(C)C(=O)C1CCN(S(C)(=O)=O)CC1	inactive
O=C(C[C@@H]1C[C@H]2c3cc(NC(=O)Nc4ccc(C(F)(F)F)cc4)ccc3O[C@H]2[C@H](CO)O1)NCCc1ccccc1	active
CCN1C(=O)[C@H]2[C@H]3[C@H](O)[C@H](O)C/C(=N\OC[C@@H](O)COCc4ccco4)[C@@H]3CC[C@H]2C1=O	inactive
Cc1ccc(S(=O)(=O)Nc2cccc3c2O[C@H](CN(C)C(=O)Nc2cccc4ccccc24)[C@@H](C)CN([C@H](C)CO)C3=O)cc1	inactive
CC(C)C#Cc1cnc2c(c1)C(=O)N([C@@H](C)CO)C[C@H](C)[C@H](CN(C)C(=O)c1ccc3c(c1)OCO3)O2	inactive
Cc1ccc(S(=O)(=O)Nc2ccc3c(c2)C(=O)N([C@H](C)CO)C[C@H](C)[C@@H](CN(C)Cc2ccc(C(F)(F)F)cc2)OCCCC[C@H](C)O3)cc1	inactive
C[C@H]1CN([C@@H](C)CO)C(=O)c2cccc(NC(=O)Nc3cccc4ccccc34)c2O[C@@H]1CN(C)S(=O)(=O)c1cccs1	active
COc1ccc(S(=O)(=O)Nc2ccc3c(c2)C(=O)N([C@@H](C)CO)C[C@H](C)[C@H](CN(C)S(=O)(=O)c2cn(C)cn2)OCCCC[C@@H](C)O3)cc1	inactive
COc1ccc(CN(C)C[C@@H]2Oc3ccc(NC(=O)Nc4ccc(C(F)(F)F)cc4)cc3CC(=O)N([C@H](C)CO)C[C@H]2C)cc1	inactive
C[C@H]1CN([C@@H](C)CO)C(=O)c2cccc(NC(=O)Nc3ccc4c(c3)OCO4)c2O[C@H]1CN(C)S(=O)(=O)c1cn(C)cn1	inactive
C[C@@H]1CN([C@H](C)CO)C(=O)c2cccc(NC(=O)Nc3ccc(C(F)(F)F)cc3)c2O[C@H]1CN(C)Cc1ccccc1	inactive
C[C@@H]1CN([C@@H](C)CO)C(=O)c2cc(NC(=O)c3ccncc3)ccc2O[C@@H](C)CCCCO[C@H]1CN(C)C(=O)Nc1ccccc1	inactive
C[C@H]1CN([C@@H](C)CO)C(=O)c2c(c3ccccc3n2C)-c2ccccc2CO[C@H]1CN(C)C(=O)Nc1ccccc1C(F)(F)F	inactive
Cc1ccc(S(=O)(=O)Nc2ccc3c(c2)C(=O)N([C@H](C)CO)C[C@H](C)[C@H](CN(C)CC2CCCCC2)OCCCC[C@H](C)O3)cc1	active
C[C@@H]1CN([C@H](C)CO)C(=O)c2cc(NC(=O)Nc3ccc(C(F)(F)F)cc3)ccc2O[C@@H](C)CCCCO[C@@H]1CN(C)Cc1ccncc1	active
Clc1ccc(C(c2ccc(Cl)cc2)[n+]2ccn(C[C@@H](OCc3ccc(Cl)cc3Cl)c3ccc(Cl)cc3Cl)c2)cc1	active

Reference: the antibiotic and cytotoxicity screens of Wong et al. (2023)
